{"source": "PubChem BioAssay (NCI)", "note": "Compounds without any hit were thinned out: in the full panel of roughly 83,000, 20% have a hit.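 In brief: 96-well plates, 48 h treatment, single concentration, percent growth endpoint.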 Activity calls are given as the source filed them. Rule for the calls: active = growth percent below 10; inactive = the rest."}
{"system": "UO-31 renal", "experiment": "NCI-60 one-dose screen, 48 h (100 = growth as untreated, 0 = no growth, -100 = all killed)", "conditions": "10 µM unless noted"}
{"smiles": "O=Cc1ccc([N+](=O)[O-])s1", "growth": "89.8% (inactive)"}
{"smiles": "CC(C)(C)n1cc(-c2ccnc(NCCCNS(=O)(=O)c3ccc(F)cc3)c2)c(-c2cccc(F)c2)n1", "growth": "50.3% (inactive)"}
{"smiles": "O=C1C(Cl)=C(Nc2ccc(O)cc2)C(=O)N1Cc1ccc(Cl)cc1", "growth": "52.2% (inactive)"}
{"smiles": "COc1cc(CNC(=O)CCCC/C=C/C(C)C)ccc1OCc1nnc(Nc2ccc([N+](=O)[O-])cc2)o1", "growth": "58.7% (inactive)"}
{"smiles": "O=C(N/N=C/c1ccc(F)cc1)c1ccc(C(F)(F)F)nc1Nc1cccc(C(F)(F)F)c1", "growth": "-18.4% (active)"}
{"smiles": "C=C(C)[C@@H]1CC[C@]2(C(=O)NCCNCCN)CC[C@]3(C)[C@H](CC[C@@H]4[C@@]5(C)C/C(=C/c6ccncc6)C(=O)C(C)(C)[C@@H]5CC[C@]43C)[C@@H]12", "growth": "83.5% (inactive)"}
{"smiles": "O=C(COc1ccc(-c2nc3ccccc3[nH]2)cc1)N=Nc1c(O)[nH]c2ccc(Cl)cc12", "growth": "93.9% (inactive)"}
{"smiles": "C/C(=N/O)c1ccc(F)cc1", "growth": "80.8% (inactive)"}
{"smiles": "COc1ccc(C2=Nc3c/c(=C\\c4c(O)[nH]c5ccc(Cl)cc45)ccc3=N2)cc1", "growth": "59% (inactive)"}
{"smiles": "CCOC(=O)c1cnc2ccccc2c1Cl", "growth": "95.1% (inactive)"}
{"smiles": "CCCc1cc(NC)nc(S(=O)(=O)CC)n1", "growth": "91.8% (inactive)"}
{"smiles": "COc1ccc(/C=C2\\C(=O)N=C3N2NC(c2cc(Br)ccc2O)C=C(C)N3c2ccccc2)cc1", "note": "(stereo not given)", "growth": "81.6% (inactive)"}
{"smiles": "O=S(=O)(NCCNc1nccc(-c2c(-c3cccc(F)c3)nc3occn23)n1)c1ccc(Br)cc1", "growth": "64% (inactive)"}
{"smiles": "CCn1cc(C(=O)N/N=C/c2cccs2)c(=O)c2cc(F)c(N3CCNC(C)C3)c(F)c21", "note": "(stereo not given)", "growth": "66.8% (inactive)"}
{"smiles": "Cn1c(=O)c2[nH]c(N/N=C/c3ccccc3Br)nc2n(C)c1=O", "growth": "92.4% (inactive)"}
{"smiles": "CCCCCCNC(=O)Oc1ccc(/C(=C(/C)Cc2ccc(OC)cc2)c2ccc(OCCCN(C)C)cc2)cc1", "growth": "0.897% (active)"}
{"smiles": "O=C(OCc1ccc2cccc(O)c2n1)N1CCN(C(=O)c2cc3cc(F)ccc3[nH]2)CC1", "growth": "-100% (active)"}
{"smiles": "CC(=O)[C@@H]1CCC=C2CC[C@]3(C)[C@@H](CC[C@@H]4[C@@]5(C)CCCNC(C)(C)[C@@H]5CC[C@]43C)[C@H]21", "growth": "18.4% (inactive)"}
{"smiles": "O=c1oc2ccc([N+](=O)[O-])cc2cc1Br", "growth": "88.5% (inactive)"}
{"smiles": "S=C(Nc1ccc(-c2nc(N3CCOCC3)c3cccn3n2)cc1)Nc1cccnc1", "growth": "15.1% (inactive)"}
{"smiles": "O=C1/C(=C/c2ccc(-c3ccc(Br)cc3)o2)SC(=S)N1CCc1ccc(O)cc1", "growth": "39.9% (inactive)"}
{"smiles": "CCOC(=O)CSc1ncnc2c1c(-c1ccccc1)c(-c1ccccc1)n2-c1ccc(C)cc1", "growth": "73.4% (inactive)"}
{"smiles": "CCNc1cc(-c2cccc(OC(F)(F)F)c2)nc2ccc(N3CCCC3)cc12", "growth": "5.13% (active)"}
{"smiles": "CCCCNC(=O)Oc1ccc(/C(=C(/CC)Cc2ccccc2)c2ccc(OCCN3CCCCCC3)cc2)cc1", "growth": "35.2% (inactive)"}
{"smiles": "COc1ccc(-c2nc3c(c(-c4ccccc4)nn3-c3ccccc3)c(-c3ccc(N4CCOCC4)cc3)c2C#N)cc1", "growth": "103% (inactive)"}
{"smiles": "COc1cc(-c2csc(NC(=O)c3cc(-n4cnc(C)c4)cc(C(F)(F)F)c3)n2)cc(OC)c1OC", "growth": "29.8% (inactive)"}
{"smiles": "COc1cc(CNS(=O)(=O)c2ccc(C)cc2)ccc1OCc1cn(-c2ccc(Br)cc2)nn1", "growth": "69.3% (inactive)"}
{"smiles": "Nc1ncnc2c1N=C(c1ccc3c(c1)OCO3)CC(c1ccc([N+](=O)[O-])cc1)N2", "note": "(stereo not given)", "growth": "64.1% (inactive)"}
{"smiles": "COc1ccc(-c2nc3c(c(-c4ccccc4)nn3-c3ccccc3)c(-c3ccc(N4CCN(C)CC4)cc3)c2C#N)cc1", "growth": "76.2% (inactive)"}
{"smiles": "CCOC(=O)C(=Cc1cccc(Cl)c1)C(=O)OCC", "growth": "-56.2% (active)"}
{"smiles": "O=C1NC(=O)c2c1c1c3ccccc3ccc1c1[nH]c3ccc(Br)cc3c21", "growth": "2.24% (active)"}
{"smiles": "CC1(c2ccccc2O)NN=C(/N=C/c2cccc([N+](=O)[O-])c2)N1C(Cc1c[nH]c2ccccc12)C(=O)O", "note": "(stereo not given)", "growth": "70.8% (inactive)"}
{"smiles": "CCOP(=O)(OCC)c1nc(-c2ccccc2)oc1NCc1cccnc1", "growth": "89.7% (inactive)"}
{"smiles": "CCOC(=O)c1cn2ncnc(Oc3ccc(NC(=O)NC4CCCCC4)c(Cl)c3)c2c1C", "growth": "79% (inactive)"}
{"smiles": "COC(=O)c1cc(-c2ccccc2)[nH]c1N/N=C/c1c(Cl)cccc1Cl", "growth": "42.3% (inactive)"}
{"smiles": "COc1ccc(-c2nnc(-c3ccc4c(c3)nc(-c3ccncc3)n4C3CCCCC3)o2)cc1", "growth": "38.3% (inactive)"}
{"smiles": "CC(C)(C)c1cc(-c2nc3ccc(N4CCN(S(C)(=O)=O)CC4)cc3[nH]2)cc(C(C)(C)C)c1O", "growth": "97% (inactive)"}
{"smiles": "CCCCN1C(=O)/C(=c2\\sc3n(c2=O)C2C(NN=3)N(CC)C(=O)N2CC)c2ccccc21", "note": "(stereo not given)", "growth": "18.4% (inactive)"}
{"smiles": "N#Cc1nn(-c2cc(=O)[nH]c3ccc(Cl)cc23)c(N)c1C#N", "growth": "75.8% (inactive)"}
{"smiles": "Cc1ccc(-n2c(=S)[nH]c3sc4c(c3c2=O)CCC(=O)C4)cc1", "growth": "43.8% (inactive)"}
